Our source for the log2 fold change values is the supplement of paper PMC12819154, “High-throughput peptide-centric local stability assay extends protein–ligand identification to membrane proteins, tissues and bacteria” (Nature Structural & Molecular Biology, 2025).

Chain of UniProt Q9Y2K2 (Q9Y2K2 whole entry, looked up): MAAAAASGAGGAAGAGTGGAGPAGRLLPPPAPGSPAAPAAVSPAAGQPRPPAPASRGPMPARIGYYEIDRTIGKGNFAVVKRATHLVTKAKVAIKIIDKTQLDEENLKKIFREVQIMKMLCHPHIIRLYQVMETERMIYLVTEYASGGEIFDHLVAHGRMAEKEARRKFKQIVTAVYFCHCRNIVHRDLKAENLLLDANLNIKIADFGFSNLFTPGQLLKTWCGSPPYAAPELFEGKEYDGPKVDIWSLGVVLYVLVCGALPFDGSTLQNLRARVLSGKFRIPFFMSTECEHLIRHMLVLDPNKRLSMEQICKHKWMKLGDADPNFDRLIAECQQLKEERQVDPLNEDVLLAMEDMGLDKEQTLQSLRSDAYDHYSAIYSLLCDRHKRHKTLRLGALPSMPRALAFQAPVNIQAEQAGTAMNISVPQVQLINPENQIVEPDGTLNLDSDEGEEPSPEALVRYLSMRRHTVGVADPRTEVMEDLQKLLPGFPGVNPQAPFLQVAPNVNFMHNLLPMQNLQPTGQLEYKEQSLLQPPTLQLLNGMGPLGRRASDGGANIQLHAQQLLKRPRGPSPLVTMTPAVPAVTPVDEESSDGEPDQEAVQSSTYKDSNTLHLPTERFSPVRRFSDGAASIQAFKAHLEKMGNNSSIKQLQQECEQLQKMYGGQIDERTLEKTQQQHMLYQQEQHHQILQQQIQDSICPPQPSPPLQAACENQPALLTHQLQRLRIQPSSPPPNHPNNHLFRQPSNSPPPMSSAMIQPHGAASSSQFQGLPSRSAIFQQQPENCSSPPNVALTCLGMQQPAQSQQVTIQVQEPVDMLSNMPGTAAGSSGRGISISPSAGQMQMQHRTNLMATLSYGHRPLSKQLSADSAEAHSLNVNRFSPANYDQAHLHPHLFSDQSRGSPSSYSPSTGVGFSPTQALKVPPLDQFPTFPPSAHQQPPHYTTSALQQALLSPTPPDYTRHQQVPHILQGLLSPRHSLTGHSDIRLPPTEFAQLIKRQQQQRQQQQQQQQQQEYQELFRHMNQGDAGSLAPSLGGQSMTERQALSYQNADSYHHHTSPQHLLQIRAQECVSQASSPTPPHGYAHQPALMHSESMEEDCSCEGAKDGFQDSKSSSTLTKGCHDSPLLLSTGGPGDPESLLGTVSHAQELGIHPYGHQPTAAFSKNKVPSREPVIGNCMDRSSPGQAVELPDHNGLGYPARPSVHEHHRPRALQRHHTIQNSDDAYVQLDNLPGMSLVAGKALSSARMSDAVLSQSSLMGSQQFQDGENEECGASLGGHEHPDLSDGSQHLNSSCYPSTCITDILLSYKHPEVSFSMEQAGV
Chain of UniProt P22830 (P22830 whole entry): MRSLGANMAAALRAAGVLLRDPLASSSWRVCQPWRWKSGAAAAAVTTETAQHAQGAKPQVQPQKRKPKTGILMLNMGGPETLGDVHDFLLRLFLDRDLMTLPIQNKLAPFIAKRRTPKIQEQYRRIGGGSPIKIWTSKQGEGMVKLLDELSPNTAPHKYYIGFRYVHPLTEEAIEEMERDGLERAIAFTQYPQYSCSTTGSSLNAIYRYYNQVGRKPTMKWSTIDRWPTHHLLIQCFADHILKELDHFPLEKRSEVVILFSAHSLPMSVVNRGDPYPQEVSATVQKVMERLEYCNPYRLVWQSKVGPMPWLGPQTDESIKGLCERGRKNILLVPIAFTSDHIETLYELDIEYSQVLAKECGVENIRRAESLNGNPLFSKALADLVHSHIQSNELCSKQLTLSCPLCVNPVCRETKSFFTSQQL
Chain of UniProt P55263 (P55263 whole entry, looked up): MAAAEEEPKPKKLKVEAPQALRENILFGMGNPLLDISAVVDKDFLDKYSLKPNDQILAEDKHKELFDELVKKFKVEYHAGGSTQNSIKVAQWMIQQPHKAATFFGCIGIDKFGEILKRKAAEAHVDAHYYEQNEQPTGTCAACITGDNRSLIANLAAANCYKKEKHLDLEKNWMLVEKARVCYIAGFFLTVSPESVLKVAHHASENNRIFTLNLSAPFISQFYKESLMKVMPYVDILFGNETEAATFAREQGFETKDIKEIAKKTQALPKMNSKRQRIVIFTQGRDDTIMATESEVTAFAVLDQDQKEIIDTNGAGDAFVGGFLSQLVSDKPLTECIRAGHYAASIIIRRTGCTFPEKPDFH
Chain of UniProt P11216 (P11216 whole entry): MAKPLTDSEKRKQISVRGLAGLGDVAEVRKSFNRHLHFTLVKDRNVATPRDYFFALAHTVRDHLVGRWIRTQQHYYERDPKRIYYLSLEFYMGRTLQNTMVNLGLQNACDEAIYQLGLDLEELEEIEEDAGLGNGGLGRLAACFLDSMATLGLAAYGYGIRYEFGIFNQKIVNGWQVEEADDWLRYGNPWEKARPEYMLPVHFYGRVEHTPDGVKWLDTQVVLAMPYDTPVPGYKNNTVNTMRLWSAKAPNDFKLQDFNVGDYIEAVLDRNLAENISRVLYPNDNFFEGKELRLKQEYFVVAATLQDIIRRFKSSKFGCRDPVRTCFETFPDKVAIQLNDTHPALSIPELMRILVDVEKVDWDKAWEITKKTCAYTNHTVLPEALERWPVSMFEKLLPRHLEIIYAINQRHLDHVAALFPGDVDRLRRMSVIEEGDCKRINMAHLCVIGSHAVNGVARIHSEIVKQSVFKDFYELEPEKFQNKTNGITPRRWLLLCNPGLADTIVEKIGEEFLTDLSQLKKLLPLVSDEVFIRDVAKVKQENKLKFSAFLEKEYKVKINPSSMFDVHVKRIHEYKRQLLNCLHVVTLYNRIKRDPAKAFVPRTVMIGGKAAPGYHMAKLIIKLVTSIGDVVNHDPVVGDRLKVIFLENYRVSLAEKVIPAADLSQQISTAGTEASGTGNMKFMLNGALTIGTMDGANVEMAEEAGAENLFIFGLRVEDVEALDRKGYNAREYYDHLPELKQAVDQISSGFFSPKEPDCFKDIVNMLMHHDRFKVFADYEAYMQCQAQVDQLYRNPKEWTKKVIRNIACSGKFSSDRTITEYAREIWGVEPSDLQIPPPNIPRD
Chain of UniProt P53671 (P53671 whole entry, looked up): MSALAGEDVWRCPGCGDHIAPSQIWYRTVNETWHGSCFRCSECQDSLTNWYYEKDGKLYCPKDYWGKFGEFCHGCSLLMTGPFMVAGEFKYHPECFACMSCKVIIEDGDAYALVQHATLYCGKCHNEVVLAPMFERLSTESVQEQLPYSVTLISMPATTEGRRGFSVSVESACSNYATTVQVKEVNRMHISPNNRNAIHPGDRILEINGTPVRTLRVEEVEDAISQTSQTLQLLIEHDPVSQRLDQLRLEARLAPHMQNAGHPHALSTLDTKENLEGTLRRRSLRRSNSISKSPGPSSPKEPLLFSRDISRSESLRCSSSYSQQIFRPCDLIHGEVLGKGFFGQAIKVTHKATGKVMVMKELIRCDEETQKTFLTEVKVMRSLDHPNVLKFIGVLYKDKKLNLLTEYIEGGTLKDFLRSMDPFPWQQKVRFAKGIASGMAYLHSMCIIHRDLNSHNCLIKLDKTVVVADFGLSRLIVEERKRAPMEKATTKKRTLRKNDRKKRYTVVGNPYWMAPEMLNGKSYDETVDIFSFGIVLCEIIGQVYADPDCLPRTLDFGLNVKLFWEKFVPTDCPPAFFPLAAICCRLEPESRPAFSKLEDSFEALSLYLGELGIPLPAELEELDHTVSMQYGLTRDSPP
Chain of UniProt Q9UKE5 (Q9UKE5 whole entry, looked up): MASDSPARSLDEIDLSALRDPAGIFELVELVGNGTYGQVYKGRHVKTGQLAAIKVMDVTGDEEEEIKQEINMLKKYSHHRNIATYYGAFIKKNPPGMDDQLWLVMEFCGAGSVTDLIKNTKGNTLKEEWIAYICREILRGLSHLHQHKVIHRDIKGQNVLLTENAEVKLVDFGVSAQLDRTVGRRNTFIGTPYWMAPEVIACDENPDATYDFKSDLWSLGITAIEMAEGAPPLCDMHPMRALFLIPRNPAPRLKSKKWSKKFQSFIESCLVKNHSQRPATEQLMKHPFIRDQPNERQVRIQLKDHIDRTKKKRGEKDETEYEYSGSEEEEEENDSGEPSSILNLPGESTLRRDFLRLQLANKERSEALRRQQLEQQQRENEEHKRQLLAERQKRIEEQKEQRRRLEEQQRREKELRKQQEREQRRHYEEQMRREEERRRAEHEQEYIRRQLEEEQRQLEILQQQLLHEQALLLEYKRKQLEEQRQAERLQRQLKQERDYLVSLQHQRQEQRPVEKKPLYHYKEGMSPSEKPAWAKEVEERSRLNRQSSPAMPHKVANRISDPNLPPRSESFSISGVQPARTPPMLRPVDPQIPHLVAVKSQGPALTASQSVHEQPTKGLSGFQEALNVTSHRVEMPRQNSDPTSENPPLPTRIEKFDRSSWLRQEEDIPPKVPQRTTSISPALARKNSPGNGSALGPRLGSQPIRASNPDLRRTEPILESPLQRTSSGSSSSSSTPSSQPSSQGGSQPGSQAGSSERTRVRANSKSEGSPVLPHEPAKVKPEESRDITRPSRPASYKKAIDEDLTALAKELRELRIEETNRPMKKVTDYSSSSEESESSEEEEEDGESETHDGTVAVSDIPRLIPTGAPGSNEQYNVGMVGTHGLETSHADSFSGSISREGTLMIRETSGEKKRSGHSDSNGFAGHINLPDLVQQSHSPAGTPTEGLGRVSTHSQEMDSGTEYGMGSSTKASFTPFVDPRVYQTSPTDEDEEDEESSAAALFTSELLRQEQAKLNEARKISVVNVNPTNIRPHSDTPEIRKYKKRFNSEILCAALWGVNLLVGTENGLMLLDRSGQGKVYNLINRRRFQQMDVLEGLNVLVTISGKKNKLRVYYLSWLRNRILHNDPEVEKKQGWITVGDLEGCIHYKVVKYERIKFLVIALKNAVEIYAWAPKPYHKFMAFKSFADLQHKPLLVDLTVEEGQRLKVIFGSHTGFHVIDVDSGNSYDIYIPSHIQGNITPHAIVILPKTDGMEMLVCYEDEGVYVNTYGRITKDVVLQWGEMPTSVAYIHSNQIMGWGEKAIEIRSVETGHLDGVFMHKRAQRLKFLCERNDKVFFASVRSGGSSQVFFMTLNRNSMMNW

Compound in this experiment: Cc1nc(Nc2ncc(C(=O)Nc3c(C)cccc3Cl)s2)cc(N2CCN(CCO)CC2)n1 [dasatinib]
Description: log2 fold change of tryptic peptide abundance, ligand vs vehicle (limited proteolysis) (log2 ratio); higher = more trypsin-susceptible (destabilized). Particulars: ligand concentration: 5 uM; sample: K562 cleared lysate.
For the target “FECH (peptide sequence: LFLDRDLMTLPIQNK, peptide start residue: 92) (UniProt P22830)”, the log2 fold change was -0.278.
Turning to “TYK2 (peptide sequence: EITQLSHLGQGTR, peptide start residue: 588) (UniProt P29597)”, the log2 fold change is -1.29.
As to “PYGB (peptide sequence: GLAGLGDVAEVR, peptide start residue: 18) (UniProt P11216)”, the log2 fold change is -0.49.
For “TAOK2 (peptide sequence: ELDNLQYR, peptide start residue: 299) (UniProt Q9UL54)”, the log2 fold change amounted to 0.422.
With “ADK (peptide sequence: TGCTFPEKPDFH, peptide start residue: 351) (UniProt P55263)”, the log2 fold change is -0.858.
As to “UniProt Q9Y2K2 (peptide sequence: IGYYEIDR, peptide start residue: 63)”, the log2 fold change was -1.83.
For “TNIK (peptide sequence: NHSQRPATEQLMK, peptide start residue: 273) (UniProt Q9UKE5)”, the log2 fold change is -0.606.
As to “RIPK2 (peptide sequence: KTEYPDVAWPLR, peptide start residue: 110) (UniProt O43353)”, the log2 fold change is -1.34.
As to “UniProt Q9Y2U5 (peptide sequence: LLGQGAFGR, peptide start residue: 361)”, the log2 fold change is -0.631.
Take “LIMK2 (peptide sequence: GFFGQAIK, peptide start residue: 340) (UniProt P53671)”: the log2 fold change is -1.19.
Under “UniProt Q13188 (peptide sequence: AGNILLNTEGHAK, peptide start residue: 152)” stands -0.627.
